# Screening results from PubChem.
# In the library only some 9.4% were active in any assay of this set; here they are far more common.
# Rab9 promoter act: Rab9 promoter activation. Huh7 Rab9 promoter-luciferase reporter, luminescence, 24 h. Potency, µM (top dose mostly 9.22 µM), for the others: top-dose activation, negative = inhibition, most hits filed as activators. 320,000 tested, 2.8% active. AID 485297; note: % of control where 0% means no effect; nearly all actives have a fitted effect of over 60% in size
#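 Cells were plated at 1500 per well in reduced-serum medium with 10% FBS and left 2 h. Compound in DMSO was then added for 24 h at 37 °C. Reporter signal was read by luminescence after 10 min with luciferase detection reagent.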
# SMN2 splice up: SMN2 splice variant enhancement; AID 1458; Potency, µM (doses to about 46.1 µM), for inactives: at the highest dose activity change, positive = activation, actives largely listed as activators; 210,000 tested, 2.8% active; HEK293 SMN2-luciferase splicing reporter, luminescence, 30-36 h; note: % of control where 0% means no effect; nearly all actives have a fitted effect of over 55% in size
#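 qHTS luciferase splicing reporter: luminescence rises when SMN2 exon 7 is included in transfected HEK293 cells. Compound exposure lasted 30-36 h at 37C, with 4.5 mM final sodium butyrate as control, followed by a ONE-Glo read.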
# ELG1 genotoxic: inducers of genotoxicity in HEK293T ELG1-luciferase cells; 330,000 tested, 1.3% active; Potency, µM (top dose mostly 46 µM), inactives show at the top dose activity change, positive = activation, most hits filed as activators; HEK293T ELG1-luciferase reporter, luminescence, 16 h; note: % of control where 0% means no effect; nearly all actives have a fitted effect of over 60% in size
#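 HEK293T cells expressing luciferase-tagged ELG1 were exposed to compound or DMSO vehicle for 16 hr at 37 °C and 5% CO2. Luciferase activity was then measured with ONE-Glo after 30 min at room temperature.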
# ELG1 repair inh: inhibitors of ELG1-dependent DNA repair in HEK293T cells. HEK293T ELG1-luciferase reporter, luminescence, 16 h; DNA damage induced by 5-fluorouridine. Potency, µM (doses to about 46.1 µM), for inactives: at the top dose activity change, negative = inhibition, most hits filed as inhibitors. 330,000 tested, 2.3% active; note: % is set by controls: 0 for no effect and ±100 for the full control effect; nearly all actives have a fitted effect of over 55% in size
#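 HEK293T cells expressing luciferase-tagged ELG1 (2,000/well) received 5-Fluorouridine plus compound or DMSO for 16 hr at 37 °C. Luciferase was read by ONE-Glo luminescence after 30 min at room temperature.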
# FLuc counter: counter-screen for miR-21 project: firefly luciferase inhibitors or activators | 360,000 tested, 6.9% active | purified FLuc, Km substrates, luminescence inhibition | Potency, µM (doses to about 57.5 µM), for the others: top-dose activity change, negative = inhibition, actives largely listed as inhibitors | AID 588342;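 note: plate controls were vehicle for no effect and reference inhibitor for full effect; nearly all actives have a fitted effect of over 55% in size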
# Target sequence (P08659 whole entry, looked up): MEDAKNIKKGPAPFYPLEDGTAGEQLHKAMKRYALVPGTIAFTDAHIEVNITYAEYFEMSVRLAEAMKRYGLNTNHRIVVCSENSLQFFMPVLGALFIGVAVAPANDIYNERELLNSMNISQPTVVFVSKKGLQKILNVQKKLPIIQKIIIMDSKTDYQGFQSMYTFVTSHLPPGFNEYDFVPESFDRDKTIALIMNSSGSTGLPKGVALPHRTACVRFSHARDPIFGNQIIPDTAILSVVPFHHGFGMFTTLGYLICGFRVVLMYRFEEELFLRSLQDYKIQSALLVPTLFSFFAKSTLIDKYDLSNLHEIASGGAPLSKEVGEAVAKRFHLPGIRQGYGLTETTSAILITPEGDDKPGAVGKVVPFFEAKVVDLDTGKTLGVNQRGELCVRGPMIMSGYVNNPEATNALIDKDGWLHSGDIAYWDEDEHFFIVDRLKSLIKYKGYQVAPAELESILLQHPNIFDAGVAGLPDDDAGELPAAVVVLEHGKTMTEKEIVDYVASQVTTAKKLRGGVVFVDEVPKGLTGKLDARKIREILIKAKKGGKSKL
#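 Purified P. pyralis luciferase, 10 nM final, with Km-level 10 uM D-luciferin and 10 uM ATP in 50 mM Tris acetate pH 7.5, 10 mM Mg acetate, 0.01% Tween-20, 0.05% BSA; 6-point qHTS titration about 60 µM downward; luminescence read.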
# NPC1 promoter act: activates the NPC1 promoter; Huh7 NPC1 promoter luciferase reporter, 24 h; Potency, µM (highest dose often 9.22 µM), for inactives: at the top dose activation, most hits filed as activators; 320,000 tested, 2.4% active; AID 485313; note: % of control where 0% means no effect; nearly all actives have a fitted effect of over 60% in size
#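 Cells: Huh7 expressing luciferase under the NPC1 promoter, 1500/well. Seeded 2 h, compound added, incubated 24 h at 37 °C. Luciferase reagent, 10 min ambient, then luminescence.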
# Active calls of the source: *; ? = inconclusive; . = no result shown; [ ] = dose if it differs, or a comment. Calls come from the whole dose curve; as a rule, active = well fitted curve in the direction sought with a large enough effect; inconclusive = small, poorly fitted or top-dose-only effect, or another doubt; inactive = no such curve, though single readings can be large; an effect the other way counts as inactive or inconclusive. Potency is the fitted concentration of half-maximal effect.
SMILES,Rab9 promoter act,SMN2 splice up,ELG1 genotoxic,ELG1 repair inh,FLuc counter,NPC1 promoter act
O=C(Nc1ccc(Cl)cc1)Nc1ccc(S(=O)(=O)Nc2ncccn2)cc1,-4%,.,0%,-5%,?,-5%
O=C(N/N=C/c1ccccn1)NC12CC3CC(CC(C3)C1)C2,?,.,4%,?,17µM*,?
COC(=O)c1ccccc1-c1ccc(/C=C2\C(=O)N(c3ccccc3)N=C2c2ccccc2)o1,1%,-3%,0%,16%,-8%,2%
CCOc1ccc(C(=O)Nc2cccc3nsnc23)cc1[N+](=O)[O-],-7%,.,13%,12%,-1%,-6%
Cc1nc(-c2ccc(Cl)cc2)sc1C1(C)CC(c2cccc(Cl)c2)=NO1 (stereo not drawn),3%,.,15%,0%,24µM*,18%
Cc1nn2c(=O)cc(COC(=O)c3cccc(NC(=O)COc4ccccc4C)c3)nc2s1,.,.,.,.,24µM*,.
N[C@@H](Cc1ccnnc1)C(=O)O,.,-5%[9.22 µM],.,.,.,.
CN1CCN(C(=O)c2cc(-c3ccccc3)on2)CC1,?,?,17%,?,?,?
Cc1ccc(Cn2ccc(NC(=O)c3noc4c3CCCC4)n2)cc1,?,3%,21µM*,?,?,?
O=C(Nc1ccc(Cl)cc1)NC1CCCCC1,2.5µM*,11µM*,20%,?,?,1.1µM*
COc1ccc(/C=N/NC(=O)c2nnn(-c3nonc3N)c2-c2cccs2)cc1OC,11%,.,-11%,-2%,19µM*,0%
O=C(NCc1ccccc1Cl)C(=O)NCC(c1cccs1)S(=O)(=O)c1ccccc1 (stereo not drawn),.,.,.,.,-7%,.
Cc1cccc(Nc2nnc(SCC(=O)NCc3cccs3)s2)c1C,-3%,8%,-1%,-3%,-17%,-4%
CC(=O)c1c(C)[nH]c(C(=O)Nc2cc(C)cc(C)c2)c1C,7%,-11%,?,?,?,-2%
Cc1cc(=O)oc2cc(NC(=O)c3cccc(S(=O)(=O)N(C)C)c3)ccc12,0.89µM*,.,?,?,?,1.3µM*
COc1cccc(/C=N/NC(=O)C[n+]2ccccc2)c1OC,-3%,-6%,-3%,20%,-1%,0%
CCOC(=O)c1c(C)oc2c1c(C(c1cccnc1)N1CCN(C)CC1)c(O)c1ccccc12 (stereo not drawn),9%,.,?,?,-3%[2.3 µM],0%
Cc1cc(=S)n(-c2ccccc2)n1C,25%,-17%,16µM*,?,8%,17%
Cc1cccc(CSc2nc(-c3cccc(C)c3)nc3c2Cc2c(CO)cnc(C)c2O3)c1,.,.,.,.,0%,.
CC(C)C[C@@H](CC(=O)N[C@@H](CCCN)CC(=O)N[C@@H]1CCCC[C@H]1C(=O)N[C@H](CC(=O)N[C@@H](CCC(=O)O)CC(=O)O)CC(C)C)NC(=O)[C@@H]1CNCC[C@H]1N,.,12%,.,.,.,.
CC(C)(C)c1ccc(OC(=O)Nc2ccc(O)c(C(=O)O)c2)cc1,3%,-13%[9.22 µM],6%,28%,1.2µM*,-1%
c1ccc(Nc2ccnc(Nc3ccccc3)n2)cc1,?,.,?,?,1.9µM*,2.5µM*
Cc1ccc(C(=O)COC(=O)c2cc(Cl)nc3ccccc23)cc1,1%,1%,2%,-3%,11µM*,-1%
COc1cc(OC)c(N(C)C(=O)c2c(C)oc3ncn(CC(C)C)c(=O)c23)cc1Cl,.,.,.,.,-3%,.
Cn1nc(-c2ccccc2F)c2cc(C(=O)N3CCN(c4ccccc4F)CC3)sc21,.,-67%,.,.,4%,.
SMILES,Rab9 promoter act,SMN2 splice up,ELG1 genotoxic,ELG1 repair inh,FLuc counter,NPC1 promoter act
CCc1ccc(NC(=O)c2ccc3c(c2)nnn3CC)cc1,.,.,.,.,-19%,.
Cc1cc(C(=O)N/N=C/c2ccc([N+](=O)[O-])s2)c2ccccc2n1,15%,.,-13%,21µM*,-8%,0%
COc1ccc(CCNc2nc(-c3sc(C)nc3C)cs2)cc1OC,2%,-48%,-16%,18µM*,-22%,5%
COc1cccc(/C=C2/Oc3ccccc3N(CC(=O)NCC3CCCO3)C2=O)c1 (stereo not drawn),3%,.,-6%,-14%,9.5µM*,0%
O=C(Oc1cc2oc(=O)cc(-c3ccccc3)c2cc1Cl)C1CCCCC1,-4%,-34%,-2%,16µM*,0%,1%
COc1cccc(C(=O)Nc2nc3c(s2)CN(C)CC3)c1,?,11%,18%,?,19µM*,?
Cc1nc2ccc(S(=O)(=O)N(CC(=O)Nc3ccc(F)cc3F)Cc3ccccc3)cc2s1,.,.,.,.,-13%,.
COc1cc(OC)cc(C(=O)Nc2cc(-c3nc4ccccc4[nH]3)ccc2C)c1,.,0%,.,.,7.6µM*,.
Cn1c(=Nc2ccccc2)sc2ccccc21,24%,-20%,?,?,21µM*,14%
COc1cccc(N2CCN(C(=O)C3CCN(S(=O)(=O)c4c(C)noc4/C=C/c4ccccc4F)CC3)CC2)c1,.,.,.,.,-7%,.
O=C(COC(=O)c1cccs1)NC1CCCCC1,5%,1%,-1%,0%,21µM*,2%
CCn1c(=O)cc(SCC(=O)NCCc2cccc(C)c2)c2ccccc21,.,9%,.,.,-12%,.
COc1ccc(OC)c(CNC(=O)c2ccc(Sc3ccc(C)cc3)c(N)c2)c1,.,.,.,.,-15%,.
CCOC(=O)c1c(-c2ccccc2)oc2ccc(NS(=O)(=O)c3ccc(C)cc3)cc12,.,-47%,.,.,-13%,.
O=C(COC(=O)c1ccccc1)NC1CCCC1,-8%[1.84 µM],.,9%,22%,17µM*,-3%
C/C(N=NC(=[SH+])SCc1ccccc1)=C1\C=CC=CN1.[Cl][Cu],.,-64%[9.22 µM],.,.,.,.
CCN(CC(=O)Nc1cc(S(=O)(=O)N2CCOCC2)ccc1Cl)Cc1ccccc1,-11%,.,-11%,18µM*,3%,-10%
COc1ccc(NC(=O)c2oc3ccccc3c2NC(=O)C23CC4CC(CC(C4)C2)C3)cc1,.,-5%,.,.,-2%,.
O=C(NCCc1ccccc1)c1ccccc1NC(=O)C1CCCCC1C(=O)O (stereo not drawn),2µM*,11µM*,?,?,?,?
CC(=O)c1ccc(S(=O)(=O)Nc2cccc(-c3ccc(N4CCOCC4)nn3)c2)cc1,?,.,2%,?,2.7µM*,?
CN1CCN(c2ccc(-c3ccnn3C(=O)Nc3ccccc3)cc2)CC1,3.5µM*,10µM*,?,?,17µM*,?
Brc1ccc2nc(-c3c[nH]c4ccccc34)cn2c1,1µM*,10µM*,?,?,1.5µM*,2.2µM*
CCCCNC(=O)c1cc2ccccc2s1,?,6%,0%,?,17µM*,16%
